Each structure is given as a SMILES string. Values without a mark were called inactive. For some of these results: Results with a measured potency or affinity are listed apart. Calls of active or inactive are those of the source. Unless noted, the rule behind the calls is not given here.

The nature of assay [1]: antimalarial activity against Dd2 strain (AID 2302;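 active = growth inhibition above 50% at the single 2 µM test dose, taken to imply half-maximal potency below 2 µM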;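 note: 0% = DMSO untreated growth and 100% = chloroquine plus artemisinin killed control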). The following applies: P. falciparum Dd2 in RBCs, LDH growth readout, 72 h; at 2 µM; active compounds read high.
Assay [2] can be described thus: HepG2 cytotoxicity, primary screen, cytotoxicity control for P. falciparum antimalarial project, cell-based, ATP luminescence (AID 2303;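 active = inhibition above 50%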;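 note: 0% = DMSO wells and 100% = digitonin-killed cells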). Particulars: HepG2 viability, 24-48 h, at 10 µM, active compounds read high.
In assay [3] the target is L-lactate dehydrogenase (Plasmodium falciparum (isolate CDC / Honduras)) (UniProt Q27743). The assay can be described thus: PfLDH activity inhibition – cell lysate, 3D7 strain, counter-screen for P. falciparum growth inhibition project (AID 2304).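 Note: 0% = vehicle and 100% = reference inhibitor.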 The following applies: P. falciparum 3D7 crude extract, LDH APAD/NBT absorbance; at 2 µM; active compounds read high. Background: Counterscreens check selectivity or assay interference.
L-lactate dehydrogenase (Plasmodium falciparum (isolate CDC / Honduras)), sequence (Q27743 whole entry, looked up): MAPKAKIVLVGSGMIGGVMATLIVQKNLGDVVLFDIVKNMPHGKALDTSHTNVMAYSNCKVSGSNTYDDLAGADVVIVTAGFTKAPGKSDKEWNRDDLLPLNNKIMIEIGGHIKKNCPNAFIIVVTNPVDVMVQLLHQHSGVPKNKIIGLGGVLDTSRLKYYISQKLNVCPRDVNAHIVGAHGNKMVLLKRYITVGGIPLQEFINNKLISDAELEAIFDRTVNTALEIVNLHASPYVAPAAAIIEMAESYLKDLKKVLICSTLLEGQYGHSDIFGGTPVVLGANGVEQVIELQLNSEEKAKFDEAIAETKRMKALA

The nature of assay [4]: inhibition of 3D7 malaria parasite growth – strain 3D7 (AID 2306).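 Note: 0% = DMSO wells and 100% = chloroquine plus artemisinin control wells.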 Particulars: P. falciparum 3D7 erythrocytic growth, LDH absorbance, 72 h; at 2 µM; active compounds read high.
Assay [5] has as its target Calcium-dependent protein kinase 1 (Plasmodium falciparum (isolate 3D7)) (UniProt P62344). The assay can be described thus: PfCDPK1 kinase inhibitors, biochemical, TCAMS library (AID 1159585; cut-off not given, nearly all actives have IC50 up to about 0.98 µM;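 note: inhibitors leave more ATP so luminescence rises with inhibition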). Particulars: recombinant PfCDPK1, Kinase-Glo ATP depletion luminescence. (In general: Kinase-Glo measures the ATP left after a reaction by luminescence.)
For assay [6], the target named is Plasmodium falciparum protein kinase 6 (PK6, PF3D7_1337100) (UniProt Q8IDW1). The assay can be described thus: PfPK6 kinase inhibitors, biochemical, TCAMS library (AID 1159586). The following applies: recombinant PfPK6, Kinase-Glo ATP depletion luminescence.
Plasmodium falciparum protein kinase 6 (PK6, PF3D7_1337100), sequence (Q8IDW1 1-305): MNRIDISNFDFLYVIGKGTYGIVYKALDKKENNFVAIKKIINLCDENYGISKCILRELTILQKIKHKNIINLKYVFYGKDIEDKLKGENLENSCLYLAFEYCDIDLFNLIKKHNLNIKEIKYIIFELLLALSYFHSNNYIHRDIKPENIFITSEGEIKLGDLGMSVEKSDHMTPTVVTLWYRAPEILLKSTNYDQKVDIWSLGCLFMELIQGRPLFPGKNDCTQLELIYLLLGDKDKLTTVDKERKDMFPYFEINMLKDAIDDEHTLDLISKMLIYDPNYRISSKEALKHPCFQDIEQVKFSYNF
In assay [7] the target is Protein kinase 7 (PK7), Plasmodium falciparum 3D7 (PF3D7_0213400) (UniProt Q7YTF7). The assay can be described thus: inhibition of Plasmodium PK7 catalytic activity – biochemical, TCAMS antimalarial set, Kinase-Glo luminescence (AID 1159587). The following applies: recombinant PfPK7, Kinase-Glo ATP depletion luminescence.
Protein kinase 7 (PK7), Plasmodium falciparum 3D7 (PF3D7_0213400), sequence (Q7YTF7 1-343): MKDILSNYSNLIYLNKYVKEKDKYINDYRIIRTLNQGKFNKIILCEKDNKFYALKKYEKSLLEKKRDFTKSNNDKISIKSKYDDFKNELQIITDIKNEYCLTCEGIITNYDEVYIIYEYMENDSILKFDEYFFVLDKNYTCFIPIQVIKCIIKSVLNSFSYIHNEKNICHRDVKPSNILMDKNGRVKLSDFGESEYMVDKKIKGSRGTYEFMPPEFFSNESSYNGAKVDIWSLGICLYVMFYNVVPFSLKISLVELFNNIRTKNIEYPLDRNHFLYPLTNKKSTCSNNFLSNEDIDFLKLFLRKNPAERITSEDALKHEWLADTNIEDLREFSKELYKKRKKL
Assay [8] has as its target Calcium-dependent protein kinase 4 (Plasmodium falciparum (isolate 3D7)) (UniProt Q8IBS5). The assay can be described thus: PfCDPK4 kinase inhibitors, biochemical, TCAMS library (AID 1159588; cut-off not given, nearly all actives have IC50 up to about 0.91 µM). The following applies: recombinant PfCDPK4, Kinase-Glo ATP depletion luminescence.

Calcium-dependent protein kinase 1 (Plasmodium falciparum (isolate 3D7)), sequence (P62344 whole entry, looked up): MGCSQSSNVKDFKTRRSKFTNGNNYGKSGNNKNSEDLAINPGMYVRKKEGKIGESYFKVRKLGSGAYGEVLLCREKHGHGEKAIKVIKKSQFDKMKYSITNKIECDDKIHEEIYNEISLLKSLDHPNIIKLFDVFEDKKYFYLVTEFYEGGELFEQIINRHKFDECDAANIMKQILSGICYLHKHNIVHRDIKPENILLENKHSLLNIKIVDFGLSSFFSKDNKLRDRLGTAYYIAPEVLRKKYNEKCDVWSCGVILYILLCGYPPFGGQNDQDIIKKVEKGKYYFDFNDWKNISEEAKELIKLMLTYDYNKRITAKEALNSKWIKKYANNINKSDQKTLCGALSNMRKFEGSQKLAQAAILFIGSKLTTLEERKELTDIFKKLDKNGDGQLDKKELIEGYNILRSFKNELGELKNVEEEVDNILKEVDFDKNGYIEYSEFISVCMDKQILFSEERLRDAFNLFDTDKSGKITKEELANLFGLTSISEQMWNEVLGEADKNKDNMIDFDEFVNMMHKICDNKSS
Calcium-dependent protein kinase 4 (Plasmodium falciparum (isolate 3D7)), sequence (Q8IBS5 whole entry, looked up): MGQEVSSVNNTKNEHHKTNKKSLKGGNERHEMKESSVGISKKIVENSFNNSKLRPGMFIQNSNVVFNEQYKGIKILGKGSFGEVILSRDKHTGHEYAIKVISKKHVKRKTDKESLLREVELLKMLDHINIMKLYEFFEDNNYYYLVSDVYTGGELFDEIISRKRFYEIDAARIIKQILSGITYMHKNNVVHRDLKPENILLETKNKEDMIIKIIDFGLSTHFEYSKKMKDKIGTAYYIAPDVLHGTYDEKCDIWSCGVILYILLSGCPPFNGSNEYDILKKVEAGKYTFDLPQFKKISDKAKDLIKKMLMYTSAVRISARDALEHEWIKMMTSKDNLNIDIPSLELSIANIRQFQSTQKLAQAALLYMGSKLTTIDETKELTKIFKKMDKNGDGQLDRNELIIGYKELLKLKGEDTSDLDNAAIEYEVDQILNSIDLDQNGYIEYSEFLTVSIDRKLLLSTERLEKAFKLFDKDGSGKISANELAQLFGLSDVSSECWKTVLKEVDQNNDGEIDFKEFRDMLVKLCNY

For the molecule `COc1cc(NC(=O)Nc2ccnc3ccccc23)cc(OC)c1`, the growth inhibition was 34% in assay [1] and 98% (active) in assay [4]. For the same molecule, the inhibition in assay [2] was 11%; in assay [3] it was -6%. In addition, the outcome in assay [5], in assay [6], in assay [7] and in assay [8] was inactive.

For the molecule `Cc1[nH]c(C)c(-c2ccc(OCCOc3ccc(C(F)(F)F)cn3)cc2)c(=O)c1Br`, the growth inhibition in assay [1] and in assay [4] was 97% (active) in each case. The inhibition in assay [2] was 25%; in assay [3] it was 3%. Moreover, the outcome in assay [5], in assay [6], in assay [7] and in assay [8] was inactive.

Take `COc1ccccc1N1CCN(CCCCNC(=O)c2ccc(NC(=O)c3cc(Cl)cc(Cl)c3)cc2)CC1`: the growth inhibition in assay [1] is 75% (active); in assay [4], 101% (active). The inhibition in assay [2] was 9%; in assay [3], 2%. Also, the outcome in assay [5], in assay [6], in assay [7] and in assay [8] was inactive.

Take `FC(F)(F)c1ccc2nc(-c3ccc(-c4cccc(CNCC5CCCO5)c4)cc3)[nH]c2c1` (stereo not given): the growth inhibition was 100% (active) in assay [1] and 101% (active) in assay [4]. In addition, the inhibition in assay [2] was 36%; in assay [3], -5%. Further, the outcome in assay [5], in assay [6], in assay [7] and in assay [8] was inactive.

Consider `CC(C)(C)c1ccc(C(=O)Nc2ccc(NC(=O)c3ccc([N+](=O)[O-])o3)cc2)cc1`, for which the growth inhibition was 4% in assay [1] and 81% (active) in assay [4]. The inhibition in assay [2] was -2%; in assay [3], 2%. Moreover, the outcome in assay [5], in assay [6], in assay [7] and in assay [8] was inactive.

Take `Cc1cc(N2CCOCC2)nc2ccc(NC(=O)c3ccc(Cl)c([N+](=O)[O-])c3)cc12`: the growth inhibition in assay [1] is 15%; in assay [4], 98% (active). Moreover, the inhibition was 12% in assay [2] and 3% in assay [3]. Also, the result in assay [5], in assay [6], in assay [7] and in assay [8] was inactive.

Consider `O=C(Cn1c(=O)cnc2ccccc21)Nc1cccc(C(=O)Nc2cccc(C(F)(F)F)c2)c1`, for which the values for the growth inhibition in assay [1] and in assay [4] were 66% (active) and 90% (active), respectively. Moreover, the inhibition was -12% in assay [2] and 3% in assay [3]. The outcome in assay [5], in assay [6], in assay [7] and in assay [8] was inactive.

In the case of `COc1cc(C2C(Oc3ccccc3)C(=O)N2Cc2ccc(F)cc2)cc(OC)c1OC` (stereo not given), the figures for the growth inhibition in assay [1] and in assay [4] were 97% (active) and 100% (active), respectively. Also, the results for the inhibition in assay [2] and in assay [3] were -2% and 4%, respectively. Besides, the result in assay [5], in assay [6], in assay [7] and in assay [8] was inactive.

With `CN(C)CC(O)C(O)(c1ccccc1)c1ccc(F)cc1` (stereo not given), the figures for the growth inhibition in assay [1] and in assay [4] were 10% and 93% (active), respectively. The inhibition was -10% in assay [2] and 4% in assay [3]. The outcome in assay [5], in assay [6], in assay [7] and in assay [8] was inactive.

Consider `CCC(C)c1ccc(Nc2nc(C)cc(N(CC)CCCN3CCCCC3)n2)cc1` (stereo not given), for which the growth inhibition was 83% (active) in assay [1] and 101% (active) in assay [4]. The inhibition in assay [2] is 55% (active); in assay [3], -7%. For the same molecule, the result in assay [5], in assay [6], in assay [7] and in assay [8] was inactive.

Take `COc1ccc2nc(C)cc(NC3Cc4ccccc4C3)c2c1`: the growth inhibition in assay [1] was 13%; in assay [4] it was 98% (active). Besides, the results for the inhibition in assay [2] and in assay [3] were 20% and 5%, respectively. The outcome in assay [5], in assay [6], in assay [7] and in assay [8] was inactive.

`CCn1nc(C(=O)NC2CCOc3ccccc32)c2ccccc2c1=O` (stereo not given): the growth inhibition in assay [1] was 59% (active); in assay [4], 86% (active). Besides, the inhibition in assay [2] is 13%; in assay [3], 0%. The result in assay [5], in assay [6], in assay [7] and in assay [8] was inactive.

With `CCCCCCCN(Cc1ccc(OC(C)(C)C(=O)OCC)cc1)C(=O)Nc1ccccc1OCC`, the growth inhibition is 94% (active) in assay [1] and 93% (active) in assay [4]. Besides, the results for the inhibition in assay [2] and in assay [3] were -5% and -3%, respectively. The outcome in assay [5], in assay [6], in assay [7] and in assay [8] was inactive.

Consider `COc1cc2nc(N3CCC(CNC(=O)c4ccc(-c5ccc(C#N)cc5C)cc4)CC3)nc(N)c2cc1OC`, for which the results for the growth inhibition in assay [1] and in assay [4] were 99% (active) and 101% (active), respectively. The inhibition was 28% in assay [2] and -4% in assay [3]. For the same molecule, the result in assay [5], in assay [6], in assay [7] and in assay [8] was inactive.

Regarding `COc1ccc2nccc([C@@H](O)CN3CCC(NCCOc4ccccc4C#N)CC3)c2c1`, the growth inhibition in assay [1] was 99% (active); in assay [4] it was 101% (active). The inhibition in assay [2] was 10%; in assay [3], 2%. Also, the outcome in assay [5], in assay [6], in assay [7] and in assay [8] was inactive.

As for `O=C(Nc1ccc(-c2cccc(-c3nc4ccc(F)cc4[nH]3)c2)cc1)Nc1ccsc1`, the values for the growth inhibition in assay [1] and in assay [4] were 51% (active) and 101% (active), respectively. The results for the inhibition in assay [2] and in assay [3] were 34% and 5%, respectively. Also, the result in assay [5], in assay [6], in assay [7] and in assay [8] was inactive.

Consider `Cc1[nH]c(C)c(-c2ccc(OCc3ccc(F)cc3)cc2)c(=O)c1Cl`, for which the growth inhibition in assay [1] was 96% (active); in assay [4], 95% (active). Further, the results for the inhibition in assay [2] and in assay [3] were -10% and -1%, respectively. Besides, the result in assay [5], in assay [6], in assay [7] and in assay [8] was inactive.

On to `COc1cc(Cc2cnc(N)nc2N)cc(OC)c1OCCCCC(=O)O`, for which the growth inhibition in assay [1] is -1%; in assay [4], 88% (active). For the same molecule, the inhibition in assay [2] and in assay [3] was -4% throughout. In addition, the result in assay [5], in assay [6], in assay [7] and in assay [8] was inactive.

On to `O=C(Nc1ccc(N2CCN(Cc3cccc(F)c3)CC2)cc1)c1cccs1`, for which the growth inhibition in assay [1] was 92% (active); in assay [4], 95% (active). Further, the results for the inhibition in assay [2] and in assay [3] were -5% and -1%, respectively. In addition, the result in assay [5], in assay [6], in assay [7] and in assay [8] was inactive.

As to `NC(=O)c1cnc2cc(-c3ccncc3)cc(Nc3ccc(NC(=O)C4CCCCC4)cc3)c2c1`, the growth inhibition in assay [1] was 99% (active); in assay [4] it was 98% (active). For the same molecule, the inhibition was 58% (active) in assay [2] and 0% in assay [3]. Also, the outcome in assay [5], in assay [6], in assay [7] and in assay [8] was inactive.

By inhibition is commonly meant the change of the read-out against control, counted positive when it falls.
